Hits are enriched below; roughly 3.2% of the tested compounds scored in any of these assays.
ERK AVP block – inhibitors of vasopressin-stimulated ERK signaling pathway | HEK293-V1b, vasopressin-stimulated pERK AlphaScreen | Potency, µM (doses to about 57.5 µM), inactives show at the top dose activity, negative = inhibition, usual class: inhibitors | 72,000 compounds, 0.99% hits; also: % is scaled to controls: 0 for no effect and ±100 for the full control effect; nearly all actives have a fitted effect of over 55% in size
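qHTS, compounds titrated on V1b-expressing HEK293 cells. Preincubation 30 min at 37C, vasopressin 25 nM for 5 min, lysis 10 min, bead incubation 5 hr at room temperature.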
CRE Fsk mod – CRE-bla signaling modulation under forskolin stimulation | CHO CRE-bla reporter (cAMP response element driving beta-lactamase), forskolin EC10, beta-lactamase ratio | Potency, µM (titrated, usually from 38.2 µM), without a hit: top-dose activity change, negative = inhibition, usual class: activators | 71,000 compounds, 2.5% hits | AID 662; active = well fitted activation curve with a large enough effect in the signal ratio, with a control signal flat, not every such curve was filed as active; inconclusive = small, poorly fitted or top-dose-only effect, or effect the other way, or a change in a side signal; the % refers to the signal ratio; also: % of control where 0% means no effect
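Titrated compounds plus EC10 NKH 477 on CHO CRE-bla cells, 3 h, 37 °C. CCF4, 2 h RT. Ratio 460/530 nm → AC50.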
ALOX15B inhib – inhibitors of human 15-lipoxygenase 2 (ALOX15B) | purified 15hLO-2, xylenol orange hydroperoxide absorbance | Potency, µM (top dose mostly 57.1 µM), for the others: at the top dose activity change, negative = inhibition, most hits filed as inhibitors | AID 881 | O15296 | 110,000 compounds, 0.56% hits; also: % is scaled to controls: 0 for no effect and ±100 for the full control effect; nearly all actives have a fitted effect of over 60% in size
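Enzyme 50 nM, AA 45 uM, 25 mM Hepes pH 7.5 + 0.01% Triton X-100; cpd preinc 15 min RT, rxn 90 min RT; stop/detect with 200 uM XO + 300 uM Fe(II) in 50 mM H2SO4, 30 min; A573/A405.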
ALOX15 inhib – blocks human 15-lipoxygenase activity | Potency, µM (series often up to 57.1 µM), without a hit: at the top dose activity change, negative = inhibition, hits mostly inhibitors | P16050 | 74,000 compounds, 1.4% hits | purified 15hLO-1, xylenol orange hydroperoxide absorbance; also: % is scaled to controls: 0 for no effect and ±100 for the full control effect; nearly all actives have a fitted effect of over 55% in size
Target sequence (P16050 whole entry, looked up): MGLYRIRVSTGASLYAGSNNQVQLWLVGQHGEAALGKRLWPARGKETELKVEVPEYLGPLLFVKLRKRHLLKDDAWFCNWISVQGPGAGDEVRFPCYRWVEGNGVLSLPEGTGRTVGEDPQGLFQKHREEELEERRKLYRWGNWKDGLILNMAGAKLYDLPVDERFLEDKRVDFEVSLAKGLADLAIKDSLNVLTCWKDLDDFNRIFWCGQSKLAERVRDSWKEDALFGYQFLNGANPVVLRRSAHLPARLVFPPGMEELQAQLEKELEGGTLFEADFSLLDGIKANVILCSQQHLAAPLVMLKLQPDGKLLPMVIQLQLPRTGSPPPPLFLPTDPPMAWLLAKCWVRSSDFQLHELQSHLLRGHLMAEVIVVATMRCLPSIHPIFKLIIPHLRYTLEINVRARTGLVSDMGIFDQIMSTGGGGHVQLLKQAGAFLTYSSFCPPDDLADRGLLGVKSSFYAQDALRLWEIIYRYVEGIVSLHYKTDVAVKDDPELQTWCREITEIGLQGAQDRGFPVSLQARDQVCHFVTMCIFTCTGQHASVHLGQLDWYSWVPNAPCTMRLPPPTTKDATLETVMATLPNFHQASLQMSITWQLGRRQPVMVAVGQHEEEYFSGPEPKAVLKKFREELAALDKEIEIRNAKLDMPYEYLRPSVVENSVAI
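Quantitative HTS in 25 mM Hepes pH 7.5 containing 0.01% Triton X-100: human 15hLO-1 at 40 nM, arachidonic acid at 50 uM, 6 min turnover. Product quantified via ferrous oxidation/xylenol orange, 573:405 nm absorbance ratio.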
Numbers without * were called inactive; u = inconclusive; x = no result given; [ ] = another dose, or the depositor's remark. Unless noted, calls follow the shape of the dose curve; as a rule, active = well fitted inhibition curve with a large enough effect; inconclusive = small, poorly fitted or top-dose-only effect; inactive = no such curve, though single readings can be large or run the other way. Potency is read from the fitted curve at half-maximal effect.

SMILES	ERK AVP block	CRE Fsk mod	ALOX15B inhib	ALOX15 inhib
N=C1Sc2ccccc2C2=NCCCN12	-13.3%	18.0%	12.6µM*	u
N#CC(C#N)=c1ccc2c(c1)NC1(CCCCC1)N=2	15.8µM*	u	-7.3%	-4.3%
COC(=O)[C@@]1(Cc2ccc(OC)cc2)[C@H]2c3cc(C(=O)N(C)C)n(Cc4ccc(O)c(OC)c4)c3C[C@H]2CN1C(=O)c1ccccc1	6.4%	u	u	x
N#Cc1c(-c2ccco2)cc(-c2cccnc2)nc1N	u	25.6%	u	7.94µM*
COc1ncc2nc(CCc3ccccc3)c(=O)n(Cc3cccs3)c2n1	16.1%	12.6µM*	-3.3%	-5.5%
NC(N)=NC(N)=Nc1ccc(C(=O)O)cc1	7.5%[11.5 µM]	-5.5%[7.6 µM]	-1.9%[11.4 µM]	-0.8%[11.4 µM]
Oc1oc(-c2ccccc2)nc1C=Nc1ccccc1	x	x	-22.5%	x
COc1ccc(OC)c(NC(=O)NC2(C(F)(F)F)Oc3ccccc3O2)c1	4.2%	u	10µM*	-13.7%
COC(=O)[C@@H]1O[C@@H](c2c(OC)c(OC)c(C)c(OC)c2OC)[C@H](C)[C@@H](O)[C@@H]1C	25.1%[11.5 µM]	x	x	4.7%[11.4 µM]
CCOc1ccc(C2C(C#N)=C(N)Oc3n[nH]c(C)c32)cc1OC(=O)C1CC1 (configuration not stated)	-15.7%	-14.7%	-5.4%	u
CCOC(=O)c1c(NCC2CCCO2)c2ccccc2[nH]c1=O (configuration not stated)	x	x	-0.7%	x
COc1ccc(OCc2nnc3n2N=C(c2ccc(OC)cc2)CS3)cc1	25.1µM*	3.98µM*	-7.3%	-6.7%
COc1cc(C(=O)NCCc2nc3ccccc3n2C)cc(OC)c1OC	6.2%	6.31µM*	x	4.8%
OCCNc1ncnc2nc[nH]c12	-5.2%[11.5 µM]	-2.8%[7.6 µM]	-9.9%[11.4 µM]	5.5%[11.4 µM]
Cc1nc(SCC(=O)Nc2ccc(F)cc2)c2oc3ccccc3c2n1	-4.5%	0.631µM*	0.9%	-9.4%
COc1ccc(-n2c(=O)c(C)nc3cnc(N4CCNCC4)nc32)cc1	3.5%	12.6µM*	19.9%	21.9%
CCCN(CCC)C(=O)CSc1nc2n[nH]c(C)c2c(=N)n1-c1ccc(OCC)cc1	u	2.51µM*	20.0%	-10.6%
COCCCn1c2nc3ccccc3nc2c2c(=O)n(-c3ccccc3OC)cnc21	2.9%	3.98µM*	-2.0%	-2.4%
NNC(=O)CS(=O)(=O)Nc1ncccn1	13.3%[11.5 µM]	0.8%[7.6 µM]	-1.6%[11.4 µM]	18.7%[11.4 µM]
CC(C)=C1C2CCC1C1C(=O)N(c3nc(-c4ccc(F)cc4)c(C)s3)C(=O)C21 (configuration not stated)	x	x	-2.6%	x
CC(C)(C)CC(C)(C)c1cc(O)c(O)c(CN2CCCCC2)c1	-18.1%[11.5 µM]	-10.6%[7.6 µM]	u	0.398µM*
CCOC(=O)c1c(NC(=O)c2nn(CC)cc2Br)c(C#N)nn1-c1ccccc1	-9.8%	7.94µM*	12.4%[2.29 µM]	1.4%
CCCCn1c(=O)[nH]c(=O)c2c1nc(CN1C(=O)c3ccccc3S1(=O)=O)n2CCC	25.6%	10µM*	-6.1%	-8.8%
Cc1cc(NC(=O)CSc2nc3c([nH]c4ccccc43)c(=O)n2-c2cccc(C(F)(F)F)c2)no1	-12.3%	2µM*	x	-18.0%
N#Cc1ccc(CN2CC3(CCN(C(=O)c4ccco4)CC3)C2)cc1	u	7.4%	-1.0%	0.1%
SMILES	ERK AVP block	CRE Fsk mod	ALOX15B inhib	ALOX15 inhib
CN1CCN(c2nc(-c3ccccc3C(F)(F)F)nc3ccccc23)CC1	u	u	1.6%	-1.3%
CCOC(=O)c1c(-c2cccs2)csc1NC(=O)CN1CC(C)OC(C)C1 (configuration not stated)	10.8%	2.51µM*	1.3%	-9.0%
COC(=O)c1ccc(C(NC(=O)OCc2ccccc2)/C(=C/[C@@H](C)C(=O)N[C@@H](CO)Cc2ccccc2)c2cccnc2)cc1 (some centres not stated)	14.4%	-21.1%	39.5%	25.1µM*
COc1ccc(Oc2ncc3nc(CCc4ccccc4)c(=O)n(C[C@H]4CCCO4)c3n2)cc1	-2.7%	u	-10.4%	20.4%
CO[C@@H]1COC(=O)CCC[C@@H](C)[C@H](OC)COC(=O)[C@H](Cc2ccccc2)NC(=O)C/C=C\[C@H]1C	13.1%[11.5 µM]	x	x	-1.6%[11.4 µM]
CCc1cc(C(C)=O)c(O)cc1OCCCCCC(C)(C)c1nn[nH]n1	22.7%	x	4.1%	20µM*
CN(C)c1nc(-c2cccnc2)nc2ccccc12	-18.0%	u	9.4%	-4.3%
CC1(C)Cc2c(C#N)c(NCCc3ccccc3)nc(-c3ccco3)c2CO1	x	x	-23.5%	x
COC(=O)/C(C#N)=C1/SC=C(C)N1c1ccccc1	x	x	3.2%	x
O=C(c1ccc(Cl)cc1)c1cn[nH]c1-c1ccccc1O	x	x	-4.0%	x
CC1(C)Cc2c(C#N)c(NC3CCCCC3)nc(-c3ccco3)c2CO1	x	3.16µM*	u	-6.5%
Cc1cc(N2CCOCC2)nc2ccc(Cc3ccc4nc(N5CCOCC5)cc(C)c4c3)cc12	-22.1%[11.5 µM]	9.5%[7.6 µM]	17.0%[11.4 µM]	18.9%[11.4 µM]
Cc1c(C(=O)N2CCN(c3ccccn3)CC2)oc2ccccc12	-24.7%	u	10.1%	-11.4%
CS(=O)(=O)Nc1cccc(-c2nc(NCc3ccccc3)c3ccccc3n2)c1	-27.6%	u	-0.2%	-23.0%
O=c1c2ccccc2sn1-c1cc(S(=O)(=O)N2CCOCC2)ccc1N1CCCC1	x	x	1µM*	x
O=C(c1cnccn1)N1CCC[C@@]2(CCN(c3ccccn3)C2)C1	-8.9%	-9.8%	-0.9%	12.3%
C[C@H](CN(C)C)C(=O)c1ccccc1C(=O)O	2.3%[11.5 µM]	-14.5%[7.6 µM]	2.4%[11.4 µM]	5.5%[11.4 µM]
CCC[C@H](Sc1nc(N)nc2nc[nH]c12)C(=O)O	-17.8%[11.5 µM]	-10.3%[7.6 µM]	1.3%[11.4 µM]	8.4%[11.4 µM]
O=C(NCCSc1c[nH]c2ccccc12)c1ccc(Br)o1	x	-13.9%	x	25.1µM*
CCC(c1nnnn1CC1CCCO1)N(CCN1CCOCC1)Cc1cc2cc(C)ccc2[nH]c1=O (configuration not stated)	19.6%	5.3%	35.7%	3.16µM*
COCCOC(=O)C1=C(C)N=C2SCCC(=O)N2C1c1cc(Br)ccc1OC (configuration not stated)	-3.8%	6.8%	x	-1.4%
Cc1ccccc1-c1cncnc1Nc1ccccc1	-27.3%	-1.0%	-3.3%	8.0%
CC(C)Sc1nc2c(c(=O)[nH]c(=O)n2C)n1Cc1ccc(Cl)cc1	u	u	-18.9%	-28.9%

Bioassay records: PubChem, National Center for Advancing Translational Sciences (NCATS)
